Assay results as given in PubChem BioAssay (NCI).
Several values for one entry are separate records, joined by “and”; a condition that tells them apart may be missing. Equal entries are not always repeated. The panel holds about 83,000 compounds, 20% with a hit somewhere; the sample as a whole holds those more often.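 Each cell line was grown in a 96-well plate and treated with one concentration of compound for 48 hours. Values below 10 were considered active.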 A number with no mark means an inactive call. Activity calls are given as the source filed them.

Test system: MDA-MB-468 breast
Experiment: NCI-60 one-dose screen, 48 h (100 = growth as untreated, 0 = no growth, -100 = all killed)
Settings: 10 µM unless noted

Row | Compound | growth
1 | CC1(CO)CCCC1NCCNC1CCCC1(C)CO (stereo not given) | 104% and 95.5%
2 | Cc1ccc(-c2csc(NC(=O)CCCCl)n2)cc1 | 93.3%
3 | COc1ccc(-c2nc3cc(C(=O)NCc4ccccc4)ccc3n2C2CCCCC2)cc1 | 98.4%
4 | Cc1ccc2[nH]c(=S)n(-c3ccc(S(=O)(=O)Nc4ccc(Cl)nn4)cc3)c(=O)c2c1 | 107%
5 | NC(=O)Nc1cc(-c2cccc(F)c2)sc1C(=O)N[C@H]1CCCNC1 | -60.5% (active)
6 | CCOC(=O)[C@@H]1CSC(CC)=C(C(=O)O)N1 | 113%
7 | CN(c1ncccc1CNc1nc(Nc2ccc3c(c2)CC(=O)N3)ncc1C(F)(F)F)S(C)(=O)=O | -44.5% (active)
8 | O=S(=O)(NCCCNc1cc(-c2cn(-c3ccccc3)nc2-c2cccc(O)c2)ccn1)c1ccc(Br)cc1 | -27.4% (active)
9 | O=C(CCCCCCC(=O)Nc1ccc2c(c1)/C(=C/c1ccc[nH]1)C(=O)N2)NO | 22.9%
10 | CC(=O)c1nn(-c2ccccc2)c(=Nc2ccccc2)cc1C | 91.9%
11 | C[C@@H](N)c1ccc(C(=O)Nc2ccnc3[nH]ccc23)cc1 | 49.2%
12 | O=C(/C=C/c1ccc(F)cc1)Nc1cccc2cccnc12 | -19.1% (active)
13 | COc1cccc(C(=O)OCC(O)C(=O)NC23CC4CC(CC(C4)C2)C3)c1 (stereo not given) | 88%
14 | Cc1cccc(NCS(=O)(=O)O)c1 | 93.7%
15 | COc1ccc(/C=C/C(=O)O)cc1OC | 99.5% and 102%
16 | CCN(CC)CCCNC(=O)c1ccc(N)cc1O | 85.7%
17 | Cc1ccc(-c2nc3nc(-c4ccccc4)nc(N4CCCN(S(C)(=O)=O)CC4)c3o2)cc1 | 121%
18 | Clc1ccc(-n2ncc3c(NCCCN4CCOCC4)ncnc32)cc1 | 74.4%
19 | CN1CCN(c2ccc(Nc3nc(NCCNS(=O)(=O)c4ccc5ccccc5c4)c4sccc4n3)cc2)CC1 | 2.8% (active)
20 | C#CC[C@H](N)C(=O)O | 101% [20 µM]

Row | Compound | growth
21 | O=C(Nc1cccc([N+](=O)[O-])c1)c1ccc(Cl)c(Cl)c1 | 64.2%
22 | Clc1nc(N2CCC[N+]3(CC2)CC[N+]2(CCCNCC2)CC3)nc(N2CCC[N+]3(CC2)CC[N+]2(CCCNCC2)CC3)n1 (stereo not given) | 65.8%
23 | CCN1CCN(C(=S)SCC(=O)Nc2nc3ccc(C)cc3s2)CC1 | 104%
24 | CC(C)(C)OC(=O)N1CCN(CCn2cc(C(F)(F)F)c3c(Cl)ncnc32)CC1 | 19.4%
25 | COc1cc(-c2nc(-c3nnc(-c4ccc(F)c(Cl)c4)o3)c3ccccn23)cc(OC)c1OC | 52.5%
26 | c1ccc(-c2nn[nH]n2)c(-c2ccc(CN3CCN(c4nsc5ccccc45)CC3)cc2)c1 | 75.8%
27 | CC(C)C[C@@H](C(=O)N[C@H](C(=O)OC1CCCC1)c1ccccc1)[C@H](O)C(=O)NO | 16.9%
28 | Brc1cccc(-c2cc(-c3ccc4c(c3)OCCCO4)[nH]n2)c1 | 50.6% [25 µM]
29 | COc1ccc(-c2csc(NC(=O)N3CCN(c4cc5c(cc4F)c(=O)c(C(=O)O)cn5C4CC4)CC3)n2)cc1 | -2.96% (active)
30 | Cc1ccc(S(=O)(=O)N2CCc3ccccc3CC2)cc1 | -4.8% (active)
31 | COc1ccc(-c2nn(C(=O)NCCN(C)C)cc2-c2ccncc2)cc1Cl | 4.11% (active)
32 | O=C(O)c1ccc(Br)nc1 | 88.6%
33 | Nc1ccccc1SC1CC(=O)N(c2ccc(Cl)c(Cl)c2)C1=O (stereo not given) | 80.4%
34 | O=C(Nc1ccccc1)Nc1ccc2cc3ccc(NC(=O)Nc4ccccc4)cc3nc2c1 | -57.8% (active)
35 | OCC1OC2C(NC(=S)N2c2ccccc2)C(O)C1O (stereo not given) | 94.6%
36 | C=C(C)[C@@H]1CC[C@]2(C(=O)O)CC[C@]3(C)[C@H](CC[C@@H]4[C@@]5(C)CCC(N)C(C)(C)[C@@H]5CC[C@]43C)[C@@H]12 (stereo not given in full) | -23.2% (active)
37 | Nc1c(Cl)cc(/C=C2\C=Cc3ccccc32)cc1Cl | 97.9%
38 | O=C1C(Cl)=C(NCc2ccco2)C(=O)c2ccccc21 | 25%
39 | c1ccc2c(c1)Cc1ccccc1N2CCN1CCCCC1 | 99.4%
40 | CN1CCN(Cc2cc(NC(=O)c3cccc(C#Cc4cccc5[nH]nc(N)c45)c3)cc(C(F)(F)F)c2)CC1 | 10.8%
